Measurements taken from PubChem BioAssay (NCI).
Compounds without any hit were thinned out: in the full panel of roughly 79,000, 15% have a hit. Calls of active or inactive are those of the source. Rule as the data show it: active = growth inhibition above about 70%; inactive = the rest.

Tests used:
[1] = NCI Yeast Anticancer Drug Screen. Data for the rad50 strain (AID 155);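 also: 0% = growth of vehicle-only cultures of the same strain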; conditions: S. cerevisiae rad50 strain growth inhibition; at 50.0 µM; active compounds read high
Summary of the method: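 Cells are treated with compound, grown, and their growth is then scored against vehicle-only cultures of the same repair-deficient yeast strain.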

[2] = NCI Yeast Anticancer Drug Screen. Data for the mec2-1 strain (AID 157); conditions: S. cerevisiae mec2-1 strain, at 50.0 µM, active compounds read high
Summary of the method: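 Using mec2-1 yeast: add compound, measure growth, express inhibition versus vehicle-treated cultures.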

[3] = NCI Yeast Anticancer Drug Screen. Data for the sgs1 mgt1 strain (AID 161);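 also: 0% = growth of cultures given vehicle only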; conditions: S. cerevisiae sgs1 mgt1 strain, at 50.0 µM, active compounds read high
Summary of the method: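 Compounds are added to genetically altered yeast, and growth is compared with cultures given vehicle alone to give percent inhibition.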

[4] = NCI Yeast Anticancer Drug Screen. Data for the cln2 rad14 strain (AID 165);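 also: 0% = growth equal to vehicle treated cultures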; conditions: S. cerevisiae cln2 rad14 strain, at 50.0 µM, active compounds read high
Summary of the method: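 Yeast strain cln2 rad14, bearing defects in cell cycle control and DNA repair, serves as the test system; values reflect growth inhibition compared with vehicle.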

[5] = NCI Yeast Anticancer Drug Screen. Data for the bub3 strain (AID 167); conditions: S. cerevisiae bub3 mutant strain, at 50.0 µM, active compounds read high
Summary of the method: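 Part of a panel of yeast mutants defective in DNA damage repair or cell cycle regulation. Each strain is grown with compound, and inhibition is calculated relative to solvent-treated cultures.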

[6] = NCI Yeast Anticancer Drug Screen. Data for the mlh1 rad18 strain (AID 175); conditions: S. cerevisiae mlh1 rad18 strain growth inhibition; at 50.0 µM; active compounds read high
Summary of the method: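 Steps: expose repair-defective yeast to compound; measure growth; express inhibition against vehicle-treated controls.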

Measured: growth inhibition

CCOc1cccc(OCC)c1C
inactive: [1] -4.55% | [2] -17.4% | [3] -2.55% | [4] 11.3% | [5] -9% | [6] 14.9%

CCOC(=O)c1sc2nc(-c3ccccc3)nn2c1CBr
inactive: [1] 17.1% | [2] 3.95% | [3] 11.9% | [4] 24.1% | [5] 18.6% | [6] 49.4%

CC(O)C(C)(C)O (stereo unspecified)
inactive: [1] 12.3% | [2] -8.85% | [3] 15.6% | [4] -13.4% | [5] 16.1% | [6] 4.15%

O=C1CSC(=O)N1
inactive: [1] -24.3% | [2] -14.4% | [3] -0.2% | [4] -32.8% | [5] -38% | [6] -41.5%

CCCC(=O)OCC(C)(C)CC(C)C
inactive: [1] -9.55% | [2] -57.9% | [3] -10.5% | [4] -5.55% | [5] -14.5% | [6] -24.4%

O=C(/C=C/c1ccco1)c1ccc(NCc2nc3ccccc3[nH]2)cc1
inactive: [1] 40.2% | [2] -7% | [3] 41.5% | [4] 33.9% | [5] 13.8% | [6] 25.8%

C/C([O-])=N\[N+](C)(C)Cc1ccccc1
inactive: [1] -4.65% | [2] 0.8% | [3] -11.7% | [4] -23.4% | [5] -6.6% | [6] 5.8%

O=c1cccccc1Cl
inactive: [1] 14.8% | [2] -41.6% | [3] 20.9% | [4] 5.6% | [5] 40.8% | [6] 11.6%

CC(=NCCN=C(C)c1ccccc1O)c1ccccc1O.[Cu]
inactive: [1] -17.9% | [2] -8.05% | [3] 2.25% | [4] -23.6% | [5] -6.15% | [6] -8.55%

N#C/C(=C/N1CCNC1=S)C(N)=O
inactive: [1] 4.95% | [2] 5% | [3] 9.5% | [4] 23.9% | [5] -2.8% | [6] 12.4%

O=C(OCC1OC=C(OC(=O)c2ccccc2)C1OC(=O)c1ccccc1)c1ccccc1 (stereo unspecified)
active: [1] 91.8%
inactive: [2] 11.7% | [3] 32.3% | [4] 24.9% | [5] -1.85% | [6] 60%

C1CC2CCC1CN(C1COC(N3CC4CCC(CC4)C3)CO1)C2 (stereo unspecified)
inactive: [1] -5.15% | [2] 1.55% | [3] 9.7% | [4] 58.4% | [5] 4.9% | [6] -0.65%

COC(=O)c1ccc(/C=C2\CCc3ccccc3C2=O)cc1
inactive: [1] -9.9% | [2] -9.15% | [3] -16.2% | [4] 12.5% | [5] 14.2% | [6] 11.2%

CCOC(=O)c1cnc(-n2[nH]c(C)c(CCO)c2=O)[nH]c1=O
inactive: [1] -11.2% | [2] -46.9% | [3] -33.1% | [4] -6.15% | [5] -8.9% | [6] -37%

O=C(OCC1OC(OC(=O)c2ccc([N+](=O)[O-])cc2)CC(OC(=O)c2ccc([N+](=O)[O-])cc2)C1OC(=O)c1ccc([N+](=O)[O-])cc1)c1ccc([N+](=O)[O-])cc1 (stereo unspecified)
inactive: [1] 11.2% | [2] 15.2% | [3] 4.1% | [4] -7.35% | [5] -4.15% | [6] 36.5%

CC1=NC2(CCCCC2)N(Cl)C(=O)C1SC#N (stereo unspecified)
inactive: [1] -45.2% | [2] -72.3% | [3] -23.8% | [4] -27.6% | [5] -13.8% | [6] -27.4%

CCN1C(=O)/C(=C/c2cc([N+](=O)[O-])ccc2OCC(=O)O)SC1=S
inactive: [1] -1.85% | [2] -11.3% | [3] 3.5% | [4] -42.8% | [5] 2.55% | [6] 1.4%

CCOC(=O)CCC(NC(=O)c1ccc(OCc2ccc3nc(OC)c(OC)nc3c2)cc1)C(=O)OCC (stereo unspecified)
inactive: [1] -14.2% | [2] -17.9% | [3] -21.6% | [4] 5% | [5] -4.75% | [6] 13.2%

O=C1/C(=C\C=C\c2ccccc2)CCC/C1=C/C=C/c1ccccc1
inactive: [1] 15.3% | [2] 5.05% | [3] 5.7% | [4] 20.8% | [5] 34% | [6] 3.1%

CN(C)C=NCC(O)c1ccccc1 (stereo unspecified)
inactive: [1] 13.3% | [2] 15% | [3] 0% | [4] -3% | [5] -21.2% | [6] -22.1%

CCOC(=O)c1cnc2cc(C)cc(C)c2c1Nc1ccc2c(c1)OCO2
inactive: [1] -8.15% | [2] -4.65% | [3] -12.3% | [4] -36% | [5] 5.45% | [6] -2.9%
